Laboratory results as given in PubChem BioAssay (Tox21).
Records with an inconclusive call do not appear. Activity calls are given as the source filed them. Unless noted, calls follow the shape of the dose curve; as a rule, active = well fitted curve in the direction sought with a large enough effect in the repeat runs; inconclusive = weak or mixed curves; inactive = no such curve, though single readings can be large; an effect the other way counts as inactive or inconclusive.

Key:
[1] = biological target: Thyrotropin receptor (Homo sapiens) (UniProt P16473); assay: qHTS assay to identify small molecule agonists of the thyroid stimulating hormone receptor (TSHR) signaling pathway (AID 1224843; calls by dose curve; also: nearly all actives have a fitted effect of over 45% in size)
Outline: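 Cell line HEK293 with TSHR; density 800/well. Exposure 30 min RT. Readout HTRF cAMP (cAMP-d2/anti-cAMP-cryptate), 1 h RT before reading.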

[2] = qHTS assay to identify small molecule agonists of the hypoxia (HIF-1) signaling pathway - cell viability counter screen (AID 1224844; calls by dose curve; also: nearly all actives have a fitted effect of over 50% in size)
Outline: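 Luminescent ATP content (CellTiter-Glo, 30 min, room temperature) served as the viability measure in HRE-bla ME-180 cells exposed to compounds for 17 hrs in low-serum medium (0.5% dialyzed FBS).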

[3] = qHTS assay to identify small molecule agonists of the hypoxia (HIF-1) signaling pathway (AID 1224846; active = well fitted activation curve with a large enough effect in the signal ratio in the repeat runs, not every such curve was filed as active; the % refers to the signal ratio)
Outline: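 Measured by blue/green FRET after loading CCF4-AM: beta-lactamase expressed from a hypoxia response element in ME-180 cells. Test agents were delivered in DMSO and left 17 hrs; cells had been plated 5 hrs earlier in low-serum (0.5% dialyzed FBS) medium.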

[4] = qHTS RealTime-Glo MT Cell Viability Assay in HepG2 cells - 24 hour (AID 1224867); also: nearly all actives have a fitted effect of over 50% in size
Outline: (§1)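 Real-time, nonlytic viability: 600 HepG2 cells/well mixed with NanoLuc enzyme plus prosubstrate; 5 h settle, compound (DMSO) added by pintool; luminescence monitored over 40 h at 37 C.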

[5] = qHTS RealTime-Glo MT Cell Viability Assay in HEK293 cells - 32 hour (AID 1224868); also: top concentration of the series differs between compounds; nearly all actives have a fitted effect of over 50% in size
Outline: (§2)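 Cells + reagent dispensed (600 cells/well, HEK293) → 5 h at 37 C/5% CO2 → 23 nL compound in DMSO pinned → 40 h at 37 C → luminescence read at 0, 8, 16, 24, 32, 40 h.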

[6] = A CellTox Green Cytotoxicity Assay to monitor cytotoxicity in HEK293 cells - 0 hour (AID 1224869); also: nearly all actives have a fitted effect of over 50% in size
Outline: (§3)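 Each value comes from one timepoint of a single continuous run in which HEK293 cells with CellTox Green were exposed to compound for up to 40 h at 37 C, dye fluorescence rising with cell death.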

[7] = qHTS RealTime-Glo MT Cell Viability Assay in HepG2 cells - 40 hour (AID 1224870); also: nearly all actives have a fitted effect of over 50% in size
Outline: (§4)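 HepG2 cells mixed with RealTime-Glo MT reagents (NanoLuc plus cell-permeant prosubstrate) were seeded at 600 cells/well, incubated 5 h at 37 C/5% CO2, then pinned with compounds in DMSO; nonlytic luminescence tracked viability during 40 h treatment.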

[8] = A CellTox Green Cytotoxicity Assay to monitor cytotoxicity in HEK293 cells - 40 hour (AID 1224871); also: nearly all actives have a fitted effect of over 45% in size
Outline: as §3

[9] = qHTS RealTime-Glo MT Cell Viability Assay in HEK293 cells - 16 hour (AID 1224872)
Outline: as §2

[10] = qHTS RealTime-Glo MT Cell Viability Assay in HepG2 cells - 8 hour (AID 1224873); also: nearly all actives have a fitted effect of over 55% in size
Outline: as §4

[11] = qHTS RealTime-Glo MT Cell Viability Assay in HEK293 cells - 40 hour (AID 1224874); settings: RealTime-Glo luminescence, active compounds read low; also: nearly all actives have a fitted effect of over 50% in size
Outline: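 qHTS format; HEK293 cells with NanoLuc/prosubstrate reagent, 37 C/5% CO2 for 5 h pre-dosing; compounds 23 nL in DMSO; luminescence at each time point reflects viable cells.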

[12] = A CellTox Green Cytotoxicity Assay to monitor cytotoxicity in HepG2 cells - 16 hour (AID 1224876); also: nearly all actives have a fitted effect of over 45% in size
Outline: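 Continuous culture of HepG2 cells with a membrane-impermeant DNA dye; rising fluorescence marks dead cells. Compound exposure lasted up to 40 h at 37 C, with reads every 8 h from 0 h.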

[13] = qHTS RealTime-Glo MT Cell Viability Assay in HepG2 cells - 32 hour (AID 1224877); also: nearly all actives have a fitted effect of over 55% in size
Outline: as §1

[14] = qHTS assay to identify small molecule agonists of H2AX (AID 1224845; active = well fitted activation curve with a large enough effect in the signal ratio in the repeat runs, not every such curve was filed as active; the % refers to the signal ratio)
Outline: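 Wild-type CHO-K1 cells plated overnight, then exposed 3 hr at 37C to compounds at 15 concentrations (0.76% DMSO). Lysed, then HTRF anti-pH2AX(S139)-cryptate/anti-H2AX-d2 detection after 24 hr at room temperature; emissions 665 and 620 nm.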

[15] = qHTS assay to identify small molecule agonists of H2AX - cell viability counter screen (AID 1224847; calls by dose curve; also: top concentration of the series differs between compounds; nearly all actives have a fitted effect of over 30% in size)
Outline: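 CHO-K1 wt, 1000 cells/well, o/n 37C; cpds 15 conc, 3 h 37C, 0.76% DMSO; CellTiter-Glo, 30 min RT, luminescence.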

[16] = A CellTox Green Cytotoxicity Assay to monitor cytotoxicity in HEK293 cells - 24 hour (AID 1224875); also: series mostly up to about 77 µM; nearly all actives have a fitted effect of over 45% in size
Outline: as §3
% is scaled to controls: 0 for no effect and ±100 for the full control effect.

Chain of Thyrotropin receptor (Homo sapiens) (P16473 whole entry, looked up): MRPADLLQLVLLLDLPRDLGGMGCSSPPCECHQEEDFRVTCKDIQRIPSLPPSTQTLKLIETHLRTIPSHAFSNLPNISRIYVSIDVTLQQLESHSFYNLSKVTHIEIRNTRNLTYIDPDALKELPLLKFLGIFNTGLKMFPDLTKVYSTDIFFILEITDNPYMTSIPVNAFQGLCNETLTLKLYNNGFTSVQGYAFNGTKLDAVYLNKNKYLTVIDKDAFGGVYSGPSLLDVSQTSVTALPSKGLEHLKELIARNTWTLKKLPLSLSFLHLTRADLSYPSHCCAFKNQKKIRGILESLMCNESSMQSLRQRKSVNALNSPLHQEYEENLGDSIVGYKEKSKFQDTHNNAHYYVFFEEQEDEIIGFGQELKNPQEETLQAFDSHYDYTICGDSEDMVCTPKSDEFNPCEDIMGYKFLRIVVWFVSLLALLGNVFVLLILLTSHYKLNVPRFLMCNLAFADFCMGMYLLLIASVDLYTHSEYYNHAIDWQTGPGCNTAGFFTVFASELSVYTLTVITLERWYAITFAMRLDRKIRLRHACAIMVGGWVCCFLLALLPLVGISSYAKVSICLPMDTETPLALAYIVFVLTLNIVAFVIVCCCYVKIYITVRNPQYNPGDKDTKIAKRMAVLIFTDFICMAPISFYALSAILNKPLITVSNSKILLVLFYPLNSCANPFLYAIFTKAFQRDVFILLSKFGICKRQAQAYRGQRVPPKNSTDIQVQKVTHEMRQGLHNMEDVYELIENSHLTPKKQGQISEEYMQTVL

CCOC(=O)CC(C(C)=O)C(C)=O
inactive: Potency [1] | outcome [2] | outcome [3] | outcome [4] | outcome [5] | outcome [6] | outcome [7] | Potency [8] | outcome [9] | outcome [10] | max response [11] 0.909% | Potency [12] | outcome [13]

O=Cc1ccccc1S(=O)(=O)O
inactive: outcome [2] | outcome [14] | outcome [3] | outcome [15] | outcome [4] | outcome [5] | outcome [6] | outcome [7] | Potency [8] | outcome [9] | outcome [10] | max response [11] 7.86% | Potency [16] | Potency [12] | outcome [13]

CCOC(=O)COc1ccc2c(C)c(CCN(CC)CC)c(=O)oc2c1Cl
inactive: outcome [2] | outcome [14] | outcome [3] | outcome [15] | outcome [4] | outcome [5] | outcome [7] | Potency [8] | outcome [10] | max response [11] 1.31% | Potency [16] | Potency [12] | outcome [13]

CC[N+](C)(CC)CC
inactive: outcome [2] | outcome [14] | outcome [3] | outcome [15] | outcome [4] | outcome [6] | outcome [7] | Potency [8] | outcome [9] | outcome [10] | max response [11] 13.2% | Potency [16] | Potency [12] | outcome [13]

CC(=O)Nc1ccc(S(=O)(=O)Nc2cc(C)on2)cc1
inactive: Potency [1] | outcome [2] | outcome [3] | outcome [4] | outcome [6] | outcome [7] | outcome [10] | max response [11] 0.358% | Potency [16] | Potency [12] | outcome [13]

Cc1ccc(S(=O)(=O)NC(=O)NN2CC3CCCC3C2)cc1 (configuration not stated)
inactive: Potency [1] | outcome [2] | outcome [4] | outcome [5] | outcome [7] | outcome [9] | outcome [10] | max response [11] 5.04% | Potency [16] | Potency [12] | outcome [13]

CCC(C)SSC(C)CC (configuration not stated)
inactive: Potency [1] | outcome [2] | outcome [3] | outcome [4] | outcome [5] | outcome [6] | outcome [7] | Potency [8] | outcome [9] | outcome [10] | max response [11] 3.14% | Potency [16] | Potency [12] | outcome [13]

COC(=O)c1ccccc1Cl
inactive: outcome [2] | outcome [3] | outcome [15] | outcome [4] | outcome [5] | outcome [6] | outcome [7] | outcome [9] | outcome [10] | max response [11] 2.48% | Potency [12] | outcome [13]

CC1(C)S[C@@H]2[C@H](NC(=O)Cc3ccccc3)C(=O)N2[C@H]1C(=O)O (tested in a mixture with another compound)
inactive: Potency [1] | outcome [2] | outcome [15] | outcome [4] | outcome [5] | outcome [6] | outcome [7] | Potency [8] | outcome [9] | outcome [10] | max response [11] -2.11% | Potency [16] | Potency [12] | outcome [13]

CCCCCCCCCCCBr
inactive: outcome [2] | outcome [3] | outcome [4] | outcome [5] | outcome [6] | outcome [7] | Potency [8] | outcome [9] | outcome [10] | max response [11] -3.54% | Potency [16] | Potency [12] | outcome [13]

N#Cc1ccccc1C#N
inactive: outcome [2] | outcome [14] | outcome [3] | outcome [15] | outcome [4] | outcome [5] | outcome [7] | outcome [9] | outcome [10] | max response [11] 4.47% | Potency [16] | Potency [12] | outcome [13]

O=S(=O)(O)CC(O)CCl (configuration not stated)
inactive: outcome [2] | outcome [14] | outcome [3] | outcome [15] | outcome [4] | outcome [5] | outcome [6] | outcome [7] | Potency [8] | outcome [9] | outcome [10] | max response [11] 5.44% | Potency [16] | Potency [12] | outcome [13]

COC(C)(C)CC(C)=O
inactive: outcome [2] | outcome [14] | outcome [3] | outcome [15] | outcome [4] | outcome [5] | outcome [6] | outcome [7] | outcome [9] | outcome [10] | max response [11] 1.4% | Potency [16] | Potency [12] | outcome [13]

CC1=C(O)C(=O)CO1
inactive: outcome [2] | outcome [14] | outcome [3] | outcome [4] | outcome [5] | outcome [6] | outcome [7] | Potency [8] | outcome [9] | outcome [10] | max response [11] 0.017% | Potency [12] | outcome [13]

O=C(O)COc1ccc2ccccc2c1
inactive: outcome [2] | outcome [14] | outcome [3] | outcome [15] | outcome [4] | outcome [5] | outcome [7] | outcome [9] | outcome [10] | max response [11] 1.62% | Potency [16] | Potency [12] | outcome [13]

CN(C)CCc1c[nH]c2ccc(C[C@H]3COC(=O)N3)cc12
inactive: Potency [1] | outcome [3] | outcome [15] | outcome [4] | outcome [7] | Potency [8] | outcome [9] | outcome [10] | max response [11] 2.27% | Potency [16] | Potency [12] | outcome [13]

CCOC(=O)CN1CCCC1=O
inactive: outcome [2] | outcome [14] | outcome [3] | outcome [15] | outcome [4] | outcome [5] | outcome [6] | outcome [7] | outcome [9] | outcome [10] | Potency [16] | Potency [12] | outcome [13]

CC(C)(C)NCC(O)COc1cccc2c1CCC(=O)N2 (configuration not stated)
inactive: Potency [1] | outcome [2] | outcome [15] | outcome [4] | outcome [5] | outcome [6] | outcome [7] | Potency [8] | outcome [9] | outcome [10] | Potency [16] | Potency [12] | outcome [13]

O=P(O)(O)C(O)(Cc1cccnc1)P(=O)(O)O
inactive: outcome [2] | outcome [14] | outcome [3] | outcome [15] | outcome [4] | outcome [5] | outcome [6] | outcome [7] | Potency [8] | outcome [9] | outcome [10] | max response [11] -1.75% | Potency [16] | Potency [12] | outcome [13]

COc1cc(C(=O)NC2CCCNC2)cc(OC)c1OC (configuration not stated)
inactive: Potency [1] | outcome [2] | outcome [3] | outcome [15] | Potency [8] | outcome [9] | max response [11] 1.36% | Potency [16] | Potency [12]

CC1(C)C(=O)C(C)(C)C1=O
inactive: outcome [2] | outcome [14] | outcome [3] | outcome [15] | outcome [4] | outcome [5] | outcome [6] | outcome [7] | Potency [8] | outcome [10] | max response [11] 6.04% | Potency [16] | Potency [12] | outcome [13]

CC(=O)OCC(=O)[C@@]1(O)CC[C@H]2[C@@H]3CCC4=CC(=O)C=C[C@]4(C)[C@H]3[C@@H](O)C[C@@]21C
inactive: outcome [2] | outcome [14] | outcome [4] | outcome [5] | outcome [6] | outcome [7] | Potency [8] | outcome [9] | outcome [10] | max response [11] -2.13% | Potency [16] | Potency [12] | outcome [13]
